# Laboratory results reported in PubChem BioAssay AID488969 (Vanderbilt High Throughput Screening Facility, 2010).
# In all, about 110,000 compounds were measured (“z-score”: median about -0.1, highest 2% from about 2 on). Only a selection was taken, and the highest values are over-represented in it overall. Activity calls are given as the source filed them.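 How the source made its calls: active means z-score in the third read window above 3 or below -3; inactive means the rest.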
# Molecular target: Metabotropic glutamate receptor 8 (Rattus norvegicus) (UniProt P70579)
# Assay: rat mGluR8 modulators via GIRK flux, primary screen, cell-based, thallium flux, HTS (AID 488969)
# Details: HEK293 rat mGluR8, GIRK (G protein-gated inwardly rectifying potassium channel) thallium flux, FluoZin2; at 10 µM; stronger effect = higher value; submaximal glutamate (EC20) added with thallium
# Sequence of Metabotropic glutamate receptor 8 (Rattus norvegicus) (P70579 whole entry, looked up): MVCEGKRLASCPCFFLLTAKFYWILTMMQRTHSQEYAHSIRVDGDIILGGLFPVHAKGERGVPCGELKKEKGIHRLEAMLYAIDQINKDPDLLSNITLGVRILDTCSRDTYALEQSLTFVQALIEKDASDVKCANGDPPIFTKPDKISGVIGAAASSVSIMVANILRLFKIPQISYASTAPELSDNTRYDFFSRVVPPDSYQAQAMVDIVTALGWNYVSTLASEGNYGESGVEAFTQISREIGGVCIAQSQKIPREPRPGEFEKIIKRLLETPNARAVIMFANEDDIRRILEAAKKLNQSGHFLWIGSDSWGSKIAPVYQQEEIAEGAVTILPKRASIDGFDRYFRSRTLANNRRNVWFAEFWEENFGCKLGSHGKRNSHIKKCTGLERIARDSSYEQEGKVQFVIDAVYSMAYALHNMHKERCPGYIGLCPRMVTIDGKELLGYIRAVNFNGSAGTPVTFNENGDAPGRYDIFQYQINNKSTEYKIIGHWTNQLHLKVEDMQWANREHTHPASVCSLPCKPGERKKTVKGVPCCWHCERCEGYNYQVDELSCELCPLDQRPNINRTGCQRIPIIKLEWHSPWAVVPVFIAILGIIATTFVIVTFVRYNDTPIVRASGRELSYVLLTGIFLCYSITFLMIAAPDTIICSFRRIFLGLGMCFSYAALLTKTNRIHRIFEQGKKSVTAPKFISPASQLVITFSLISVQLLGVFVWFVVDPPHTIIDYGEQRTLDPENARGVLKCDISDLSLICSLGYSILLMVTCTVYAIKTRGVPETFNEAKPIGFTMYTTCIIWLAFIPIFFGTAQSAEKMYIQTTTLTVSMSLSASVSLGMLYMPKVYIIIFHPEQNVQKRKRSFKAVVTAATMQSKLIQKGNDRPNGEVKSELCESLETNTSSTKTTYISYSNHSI
row,Structure (SMILES),z-score
1,CC(C)N1CC(C(=O)Nc2ccc(Br)c(Cl)c2)CC1=O (stereo not drawn),0.0942
2,COc1ccc(N(CC(=O)NCc2ccccc2OC)S(=O)(=O)c2c(C)nn(C)c2C)cc1,-0.153
3,CN(C)c1ccc(/C=C/c2nnnn2-c2ccccc2)cc1,-0.556
4,COc1ccccc1C(=O)Nc1ccc(C)cc1C(=O)c1ccccc1,-0.242
5,O=C(COC(=O)c1cccnc1Nc1cccc(C(F)(F)F)c1)NC1CCS(=O)(=O)C1 (stereo not drawn),-0.275
6,COC(=O)N/N=C1\CCCc2ccccc21,-0.137
7,Nc1c(C(=O)N2CCCCC2)sc(=S)n1-c1ccccc1,-0.163
8,Cc1ccc(S(=O)(=O)NC2(C(F)(F)F)C(=O)Nc3c2c(=O)n(C)c(=O)n3C)cc1 (stereo not drawn),-0.423
9,CCCCS(=O)CC(CS(=O)CCCC)OC(=O)c1ccccc1 (stereo not drawn),0.895
10,CCOC(=O)c1cnc(-c2ccccc2)nc1Oc1ccccc1,-0.19
11,C=CCCCCCCCCc1nc(=S)[nH][nH]1,9.76 (active)
12,O=C(NCc1ccccc1)c1ccc2c(=O)n(CCCN3CCCC3=O)c(=S)[nH]c2c1,4.92 (active)
13,O=C(Nc1ccc(F)c(F)c1)NC1CCCCC1,3.01 (active)
14,O=C(Oc1ccc([N+](=O)[O-])cc1)c1cccnc1,-0.0965
15,CCCCN(CCCNC(=O)C1CCN(S(=O)(=O)N2CCOCC2)CC1)Cc1ccccc1,2.95
16,COc1ccccc1-n1nnnc1SCC(=O)NC1CCCC1,-0.293
17,Cc1c(N=C2SCC(=O)N2/N=C/c2ccccc2)c(=O)n(-c2ccccc2)n1C,-0.023
18,CCNCCNC(=O)c1c(O)c2ccccc2n(CC)c1=O,-0.289
19,CS(=O)(=O)N(CC(=O)N1CCN(Cc2ccc3c(c2)OCO3)CC1)Cc1ccc(Cl)cc1,0.174
20,Cc1ccccc1Nc1nnc(C)c(=O)n1N,0.0745
21,O=C(CCN1C(=O)COc2ccccc21)NCCN1CCc2ccccc2C1,-0.306
22,CCOc1ccc(C(=O)Nc2nc(C)cc(C)n2)cc1[N+](=O)[O-],-0.36

row,Structure (SMILES),z-score
1,Cc1c(-c2ccccc2)nc2ccccc2c1C(=O)OCC(=O)Nc1ncc(C(F)(F)F)cc1Cl,0.00577
2,COc1ccc(-c2oc3ncnc(NCCN4CCOCC4)c3c2-c2ccc(OC)cc2)cc1,-0.338
3,CCCc1nn(C)c2c(=O)[nH]c(-c3ccccc3OCC)nc12,-0.237
4,CCC1=NN(C(=O)c2cccc(Br)c2)C(O)(c2ccc(Br)cc2)C1 (stereo not drawn),3.84 (active)
5,COC(=O)c1ccc(NC(=O)CSc2nnc(COc3ccccc3)n2C)cc1,11.8 (active)
6,Cc1ccccc1OCCCC(=O)Nc1nccs1,2.49
7,Cc1ccc(C(=O)NC(=S)N2CCN(c3ccc([N+](=O)[O-])cc3)CC2)cc1,0.426
8,Cc1ccc(C)c(OCC(=O)Nc2nc3ccc([N+](=O)[O-])cc3s2)c1C,2.46
9,O=C(CN1CCOCC1)Nc1ccc(Oc2ccc(NC(=O)CN3CCOCC3)cc2)cc1,-0.278
10,S=C(NCCSCc1ccc(Cl)cc1Cl)Nc1ccccc1,-0.181
11,O=C(O)CSCC(=O)Nc1ccccc1,0.00603
12,CC(C)Sc1nc2c(c(=O)n1-c1ccc(F)cc1)SCC2,-0.98
13,CC(c1ccco1)N(C(=O)c1ccccc1NS(=O)(=O)c1ccc(Cl)c([N+](=O)[O-])c1)c1ccccn1 (stereo not drawn),0.843
14,O=C(CN1C(=O)c2cccc3cccc(c23)C1=O)N1CCN(c2ccccn2)CC1,8.64 (active)
15,O=C(Cc1ccccc1)N1CCN(C(=O)c2ccco2)CC1,-0.0691
16,COc1ccc(C2CC(=O)C=C(NCCC(C)C)C2)cc1 (stereo not drawn),0.226
17,Cc1ccc(N=Nc2c(O)n(CN3CCOCC3)c3ccccc23)cc1,-0.152
18,O=C1CC(c2ccc3c(c2)OCO3)C2=C(CCCC2=O)N1 (stereo not drawn),-0.2
19,Cc1occc1C(=O)Nc1ccc2ccccc2c1,2.19
20,Cc1ccc2oc(-c3ccc(C)c(NC(=S)NC(=O)c4cccs4)c3)nc2c1,0.703
21,Cc1cc(C)c2cc(C)c3nnc(SCC(=O)NCc4ccc5c(c4)OCO5)n3c2c1,-0.513
22,COc1cc(C=O)ccc1OS(=O)(=O)c1ccccc1[N+](=O)[O-],-0.429

row,Structure (SMILES),z-score
1,Cc1ccc(C(=O)N2CC(=O)Nc3ccc(F)cc3C2c2ccccc2)cc1[N+](=O)[O-] (stereo not drawn),-0.229
2,CC1(C)N=C(N)NC(Nc2ccc(Br)cc2)=N1,-0.00115
3,NC(=O)c1cccnc1Sc1ccc(Cl)cc1,-0.431
4,CC(C)c1ccc2[nH]c(O)c(N=NC(=O)c3cccc(S(=O)(=O)N4CCCCC4)c3)c2c1,-0.156
5,CC(C)(C)C1CCc2c(C(=O)NNC(=O)/C=C/C(=O)O)csc2C1 (stereo not drawn),-0.42
6,O=C(Nc1ccccc1)C(Cc1cccs1)c1nn[nH]n1 (stereo not drawn),0.0119
7,COc1ccc(-n2c(C)cc(C(=O)CN3C(=O)c4ccccc4C3=O)c2C)cc1,0.595
8,S=c1[nH]nc(-c2ccc3ccccc3n2)n1-c1ccc2ncccc2c1,-0.148
9,Cc1ccc(NC(=O)C2CCCN2S(=O)(=O)c2cccc3cccnc23)cc1F (stereo not drawn),2.9
10,N#C/C(=C/c1cn(-c2ccccc2)nc1-c1cccc(S(=O)(=O)N2CCOCC2)c1)C(=O)NCc1ccco1,-0.112
11,C/C(=N/NC(=O)CNc1ccc(C)cc1)c1ccc(Br)s1,0.214
12,COP(=O)(OC)c1nc(-c2cccc3ccccc23)oc1NCc1ccccc1,-0.666
13,Cc1oc(-c2ccc(Cl)cc2)nc1CN1CCC(C(=O)N2CCN(Cc3ccccc3)CC2)CC1,0.0945
14,CCCn1nnnc1NCc1cccn1C,1.98
15,Cc1ccc(CNC(=O)CCCOc2cc(=O)n(C)c3ccccc23)o1,-0.129
16,CCN(CC)c1ccc2cc(-c3nnc(-c4ccc(Br)cc4)o3)c(=O)oc2c1,-4 (active)
17,NNC(=O)c1cnn(Cc2ccccc2)c1N,0.0742
18,CCCn1nc([N+](=O)[O-])c(C(C#N)c2nc3ccccc3s2)c(Cl)c1=O (stereo not drawn),-2.49
19,O=[N+]([O-])c1ccc(N2CCN(S(=O)(=O)c3ccccc3[N+](=O)[O-])CC2)cc1N1CCc2ccccc2C1,-0.00158
20,O=C(NCc1cccnc1)c1ccccc1[N+](=O)[O-],-0.0931
21,CSc1nc2ccccc2cc1/C=C(\C#N)c1cccc(Cl)c1,0.938
22,Fc1ccc(C2NC(=S)NC3=C2N2CCC3CC2)cc1 (stereo not drawn),-0.0689

row,Structure (SMILES),z-score
1,C=CCN(CC=C)C(=S)NC(=O)c1ccc(-c2ccccc2)cc1,11.4 (active)
2,NS(=O)(=O)c1ccc(NC(=S)NC(=O)c2ccco2)cc1,-0.0865
3,Cc1noc(C)c1CSc1ccccc1C(=O)Nc1nccs1,0.618
4,Cc1ccc(/C=N/Nc2nc(Cl)c(Cl)cc2Cl)s1,3.84 (active)
5,O=C(/C=C/c1cccs1)Nc1ccc(Br)cn1,-0.222
6,O=C1OC2(CCCCC2)OC(=O)C1=CNc1nc2ccccc2s1,8.02 (active)
7,CCCc1cc(C(N)=S)ccn1,2.24
8,CS(=O)(=O)N(CC(=O)Nc1ccccc1)Cc1ccc(Cl)cc1,0.264
9,Cc1nc2cc(-c3cccs3)[nH]n2c(=O)c1C,-0.15
10,O=C(Nc1ccc2c(c1)OCCO2)c1ccc2nccnc2c1,0.215
11,COc1ccc(OCCNc2cc(N3CCCCC3)ccc2[N+](=O)[O-])cc1,-0.255
12,CCCCOC(=O)c1ccc(NC(=O)c2cc(Cl)ccc2OC)cc1,-0.0115
13,Cc1cccc(/C=N/n2c(-c3ccncc3)n[nH]c2=S)c1,-0.531
14,CC1CC(Nc2cccc(O)c2)=CC(=O)O1 (stereo not drawn),-0.0768
15,OCc1ccc(O)c2ncccc12,0.138
16,Oc1csc(Cc2nc(-c3ccc4ccccc4c3)cs2)n1,-0.78
17,C=CCNC(=S)NNC(=O)COc1c(Cl)cc(Cl)cc1Cl,0.71
18,Cn1c(-c2sc3ccccc3c2Cl)n[nH]c1=S,13.3 (active)
19,N#CCc1ccc(C(=O)c2ccccc2)s1,-0.167
20,Cc1ccc(C2C(C#N)=C(N)Oc3n[nH]c(-c4ccccc4)c32)o1 (stereo not drawn),-0.499
21,Cc1cccc(C)c1NC(=O)CSc1nc(COc2ccccc2)nc2ccccc12,0.755
22,COCCn1c(CN(C)Cc2ccccc2)nc2c1c(=O)n(C)c(=O)n2C,-0.377

row,Structure (SMILES),z-score
1,Cc1cc(C)nc(N2CCCC(C(=O)NCCc3ccccc3F)C2)n1 (stereo not drawn),-0.306
2,C=CCn1c(SCCOC)nc2c1c(=O)[nH]c(=O)n2C,-0.444
3,CC1CC(=S)Nc2ccccc2S1 (stereo not drawn),1.11
4,O=C(CSc1nc2ccccc2n1CC(=O)N1CCOCC1)N1CCCC1,0.588
5,CCOC(=O)Cc1csc(NC(=S)NC(=O)c2ccccc2)n1,10.6 (active)
6,O=S(=O)(c1cccc(C(F)(F)F)c1)N1CCC(c2cc(-c3cccc4ccccc34)n[nH]2)CC1,1.58
7,COc1ccc(NS(=O)(=O)c2cc(S(C)(=O)=O)ccc2C)cc1,-0.235
8,COc1ccc2[nH]c(C)c(CCN3C(=O)C4C5C=CC(C5)C4C3=O)c2c1 (stereo not drawn),-0.454
9,CCOC(=O)c1cc2c(=O)n3cccc(C)c3nc2n(CC2CCCO2)c1=NC(C)=O (stereo not drawn),-0.0779
10,CCOC(=O)c1cc(-c2ccccc2)sc1NC(=O)c1ccc(OC)cc1,-0.199
11,Cc1sc2nc(C(C)C)nc(SCC(=O)N3c4ccccc4CC3C)c2c1C (stereo not drawn),10.2 (active)
12,CCOn1c(=O)c(-c2ccc(Cl)cc2)[n+]([O-])c2ccccc21,0.119
13,CCOC(=O)c1ccc2nc(NC(=O)c3ccco3)sc2c1,-0.0743
14,Cc1sc2nc(CN3CCCC3)nc(N3CCC(C(N)=O)CC3)c2c1C,-0.212
15,Cc1ccc(NC(=O)CN2C(=O)S/C(=C\C(=O)Nc3ccc(Cl)cc3)C2=O)cc1,-0.0557
16,O=C(Nc1ccc(Cl)cc1)NC1CCCCC1Cc1ccco1 (stereo not drawn),7.39 (active)
17,COc1ccc(C(=O)c2cn[nH]c2-c2cc(Cl)ccc2O)cc1,-0.207
18,Nc1sccc1C(=O)c1ccccc1,11 (active)
19,Cc1ccc2nc(SC(C(=O)Nc3ccc(F)cc3)c3ccccc3)[nH]c2c1 (stereo not drawn),-0.117
20,Clc1ccc(-c2nnc3n2CCCS3)cc1,0.105
